Test results from PubChem BioAssay AID1159580 (chemical genetic matrix, 2015).
The campaign covered roughly 5,500 compounds. About 2,000 (36%) were called active. Another 18% or so got no clear call; they are omitted. Cut-off read from the data, not from the text of the source: active = normalized growth mostly below about 0.91 (no sharp cut-off); inconclusive = no clear call, values can overlap the other calls; inactive = mostly above about 0.92. Some of the results follow.

Test: chemical genetic growth profiling, strain panel (AID 1159580);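 note: tested at 20 µM; growth read once vehicle control cultures reached saturation at 30 °C; 1 = growth at the plate median or of vehicle wells; lower values mean less growth of the strain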
Settings: S. cerevisiae deletion strains, growth OD

Measured: normalized growth

COc1cc(O)c(C(C)=O)c(OC)c1
inactive: locus YJL187C, strain SWE1 (second series), hits give low values 1.01 | locus YJL187C, strain SWE1, hits give low values 1 | locus YJR066W, strain TOR1, hits give low values 0.89 | locus YKL009W, strain mrt4, hits give low values 1.02 | locus YKL068W, hits give low values 0.99 | locus YKL085W, strain MDH1 (second series), hits give low values 1.01 | locus YKL085W, strain MDH1, hits give low values 1.01 | locus YKL160W, strain elf1, hits give low values 0.986 | locus YKL190W, strain CNB1, hits give low values 1.01 | locus YKR001C, strain vps1, hits give low values 0.998 | locus YKR026C, strain gcn3, hits give low values 0.994 | locus YKR091W, strain srl3, hits give low values 0.998 | locus YLL001W, strain dnm1, hits give low values 0.992 | locus YLL026W, hits give low values 0.992 | locus YLL041C, strain sdh2, hits give low values 0.998 | locus YLR027C, strain aat2, hits give low values 0.987 | locus YLR039C, strain RIC1, hits give low values 1.1 | locus YLR058C, strain SHM2, hits give low values 1.02 | locus YLR102C, strain apc9, hits give low values 0.992 | locus YLR113W, strain HOG1, hits give low values 0.955 | locus YLR221C, strain rsa3, hits give low values 0.971 | locus YLR258W, strain gsy2, hits give low values 0.982 | locus YLR262C, strain YPT6 (second series), hits give low values 1.01 | locus YLR262C, strain YPT6, hits give low values 1.15 | locus YLR268W, strain sec22, hits give low values 1.01 | locus YLR320W, strain mms22, hits give low values 0.972 | locus YLR330W, strain CHS5, hits give low values 1.01 | locus YLR342W, strain FKS1, hits give low values 1.01 | locus YLR357W, strain rsc2, hits give low values 1.01 | locus YLR370C, strain arc18, hits give low values 1 | locus YLR371W, strain rom2, hits give low values 0.975 | locus YLR384C, strain iki3, hits give low values 1.01 | locus YLR418C, strain cdc73, hits give low values 0.998 | locus YML016C, strain PPZ1, hits give low values 1 | locus YML032C, strain rad52, hits give low values 1.01 | locus YML120C, strain ndi1, hits give low values 0.99 | locus YML124C, strain tub3, hits give low values 0.988 | locus YMR058W, strain fet3, hits give low values 0.972 | locus YMR078C, strain ctf18, hits give low values 0.98 | locus YMR125W, strain sto1, hits give low values 1.06 | locus YMR129W, hits give low values 1.01 | locus YMR205C, strain PFK2, hits give low values 1 | locus YMR223W, strain ubp8, hits give low values 0.989 | locus YMR231W, strain pep5, hits give low values 1.02 | locus YMR307W, strain GAS1, hits give low values 1.02 | locus YNL067W, strain RPL9B, hits give low values 1 | locus YNL071W, strain lat1, hits give low values 0.985 | locus YNL128W, strain TEP1, hits give low values 1.03 | locus YNL153C, strain GIM3, hits give low values 1.02 | locus YNL183C, strain NPR1, hits give low values 0.918 | locus YNL209W, strain ssb2, hits give low values 1 | locus YNL233W, strain BNI4, hits give low values 1.03 | locus YNL248C, strain rpa49, hits give low values 0.969 | locus YNL250W, strain rad50, hits give low values 0.99 | locus YNL271C, strain bni1, hits give low values 0.985 | locus YNL298W, strain CLA4, hits give low values 1 | locus YNL307C, strain MCK1, hits give low values 0.978 | locus YNL322C, strain KRE1 (second series), hits give low values 1.01 | locus YNR049C, strain mso1, hits give low values 1.01 | locus YNR052C, strain pop2, hits give low values 0.988 | locus YOL006C, strain TOP1, hits give low values 1.06 | locus YOL012C, strain htz1 0.925 | locus YOL147C, strain pex11, hits give low values 1 | locus YOR001W, strain rrp6, hits give low values 0.959 | locus YOR061W, strain CKA2, hits give low values 1.03 | locus YOR069W, strain VPS5, hits give low values 1 | locus YOR070C, strain gyp1, hits give low values 0.998 | locus YOR080W, strain dia2, hits give low values 1.01 | locus YOR083W, strain WHI5, hits give low values 0.965 | locus YOR106W, strain vam3, hits give low values 0.972 | locus YOR136W, strain idh2, hits give low values 1 | locus YOR144C, strain elg1, hits give low values 0.999 | locus YOR184W, strain ser1, hits give low values 1.03 | locus YOR231W, strain MKK1, hits give low values 0.956 | locus YOR265W, strain rbl2, hits give low values 0.989 | locus YOR270C, strain vph1, hits give low values 0.915 | locus YOR290C, strain snf2, hits give low values 0.95 | locus YOR316C, strain cot1, hits give low values 0.995 | locus YPL051W, strain arl3, hits give low values 0.966 | locus YPL078C, strain atp4, hits give low values 0.954 | locus YPL106C, strain sse1, hits give low values 0.982 | locus YPL240C, strain hsp82, hits give low values 1 | locus YPL256C, strain CLN2, hits give low values 0.978 | locus YPR119W, strain clb2, hits give low values 0.988 | locus YPR141C, strain kar3, hits give low values 0.993 | locus YPR163C, strain tif3, hits give low values 0.986 | locus YPR167C, strain met16, hits give low values 0.991 | strain wtn01, hits give low values 0.991
